Calls of active or inactive are those of the source. Rule for the calls: active = hit-call score of the fitted dose curve at least 0.9, where 1 is the maximum; inactive = score below 0.9.

The subject of this test is SRD5A2 (gene 6716). Nature of the test: CCTE_Deisenroth_5AR_NBTE_ratio: CCTE's 5alpha-reductase NanoBRET Target Engagement Assay - Ratio, Deisenroth Lab (AID 2284322). Particulars: actives raise or lower the signal. As to the method:
CCTE_Deisenroth_5AR NBTE (5alpha-reductase NanoBRET Target Engagement Assay) is a cell-based, single-readout assay that uses HEK293T, a human kidney cell line, with measurements taken at 5 hours after chemical dosing in a 384 well plate. This assay includes a primary and secondary screen as well as an autofluorscence screen.CCTE_Deisenroth_5AR NBTE_ratio is one of four assay components calculated from the CCTE_Deisenroth_5AR NBTE assay. It is designed to measure the ratio of target acceptor fluorophore resonance to donor bioluminescent signals.Data from the assay component CCTE_Deisenroth_5AR NBTE_ratio was analyzed into 1 assay endpoint. This assay endpoint, CCTE_Deisenroth_5AR NBTE_ratio, was analyzed with bidirectional fitting relative to DMSO as the negative control and baseline of activity. Using a type of inducible reporter, gain or loss-of-signal activity can be used to understand changes in 5alpha-reductase catalytic function. Furthermore, this assay endpoint can be referred to as a primary readout. To generalize the intended target to other relatable targets, this assay endpoint is annotated to the misc protein intended target family, where the subfamily is 5-alpha reductase.
For transient expression of the SRD5A2-NanoLuc fusion protein, HEK293T cells are reverse transfected with pNLF1-C-SRD5A2 expression vector and incubated for 20 hours to facilitate fusion protein expression. For assay setup, 384-well non-binding surface (NBS) microplates are pre-dispensed with test chemical across an 8-point concentration series (10 nM - 29.9 uM) with two technical replicates per run. Cell suspensions are dispensed into the microplates and incubated with test chemical for a duration of three hours. Following pre-incubation with test chemical, the testosterone tracer is dispensed into each well and incubated an additional two hours. The total incubation period with test chemical is five hours, with testosterone tracer added the final two hours to reach target engagement equilibrium. For the NanoBRET endpoint measurements, a solution of Nano-Glo substrate and extracellular NanoLuc inhibitor solution is added to each test well and immediately scanned on a plate reader configured with multichromatic emission settings for donor luminescence ([…]) and acceptor fluorescence ([…]). DMSO solvent controls are included as baseline control. Plate-matched samples are run with mock tracer conditions or testosterone tracer to discriminate any potential non-specific substrate interference.
On the technique in general: In BRET a luciferase serves as donor, and the signal depends on an acceptor being close.
As for `CCCCCCCCCCCCCOS(=O)(=O)O`, the AC50 was 81.8 µM (active).
On the same count and under the same terms, then `CCN(CC)c1ccc(C(=C2C=CC(=[N+](CC)CC)C=C2)c2ccc(S(=O)(=O)O)cc2S(=O)(=O)[O-])cc1`, with 3.22 µM (active).
Regarding `BrC1CCC(Br)C(Br)CCC(Br)C(Br)CCC1Br` (stereo not given), the outcome was inactive.
With `O=Nc1ccc(Nc2ccccc2)cc1`, the AC50 is 75.4 µM (active).
For the molecule `CCN(CC)c1ccc2c(-c3ccccc3C(=O)O)c3ccc(=[N+](CC)CC)cc-3oc2c1`, the AC50 is 22.1 µM (active).
On to `CC(C)=CCC[C@](C)(O)[C@@H]1CC=C(C)CC1`, for which the result was inactive.
Take `CC1CC(OC(=O)c2ccccc2O)CC(C)(C)C1` (stereo not given): the outcome was inactive.
For `CCCCCCCCCCCCCC(=O)O`, the outcome was inactive.
As to `CCCCCC(CO)CCC` (stereo not given), the result was inactive.
Consider `CCCCCCCCCCCCCCCC(=O)OC[C@H](O)[C@H]1OC(=O)C(O)=C1O`, for which the outcome was inactive.

For orientation: AC50 means the midpoint of the concentration-response curve, whichever way the signal moves.
